Laboratory results reported in PubChem BioAssay (NCATS).
Results filed as inconclusive are left out. A call without a number means that no potency is given here. Active and inactive are the calls of the source. Calls come from the whole dose curve; as a rule, active = well fitted inhibition curve with a large enough effect; inconclusive = small, poorly fitted or top-dose-only effect; inactive = flat fitted curve, though single readings scatter.

tested on: CP192; test: qHTS profiling for inhibitors of Plasmodium falciparum proliferation (AID 504749); note: nearly all actives have a fitted effect of over 60% in size; details: P. falciparum in erythrocytes, SYBR Green DNA, 72 h; series mostly up to 28.7 µM
In short: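 Infected RBCs, 0.3% parasitemia/2.5% Hct final; cpd 72 h, 37 C, 5% CO2; lysis buffer with saponin/triton/SYBR Green I, o/n RT dark; FI 485/535; norm. to artemisinin (0.29 uM) and DMSO.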

| SMILES | Potency |
| --- | --- |
| Cc1c(C)c2c(c(C)c1O)CCC(C)(COc1ccc(CC3SC(=O)NC3=O)cc1)O2 (configuration not stated) | inactive |
| N[C@@H]1CONC1=O | inactive |
| O=c1[nH]cnc2[nH]ncc12 | inactive |
| CC(C[N+](C)(C)C)OC(N)=O (configuration not stated) | inactive |
| Cc1[nH]c(=O)c(C#N)cc1-c1ccncc1 | inactive |
| C1COC(NC(C2CC2)C2CC2)=N1 | inactive |
| O=NN(CCCl)C(=O)NCCCl | inactive |
| C#Cc1cccc(Nc2ncnc3cc(OCCOC)c(OCCOC)cc23)c1 | inactive |
| NS(=O)(=O)c1cc2c(cc1Cl)NC=NS2(=O)=O | inactive |
| CC(c1cc2ccccc2s1)N(O)C(N)=O (configuration not stated) | inactive |
| NCCCC(N)(C(=O)O)C(F)F (configuration not stated) | inactive |
| CNC[C@H](O)c1cccc(O)c1 | inactive |
| CCCCNc1cc(C(=O)O)cc(S(N)(=O)=O)c1Oc1ccccc1 | inactive |
| O=C1CCc2cc(OCCCCc3nnnn3C3CCCCC3)ccc2N1 | inactive |
| NCCc1ccc(O)c(O)c1 | inactive |
| Nc1nc2c(ncn2COCCO)c(=O)[nH]1 | inactive |
| CCc1ccc(CCOc2ccc(CC3SC(=O)NC3=O)cc2)nc1 (configuration not stated) | inactive |
